The test has as its system AmpC beta-lactamase (E. coli). Put plainly: AmpC inhibition relative to DMSO; higher = more inhibition. Here is the method: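 Aggregation counter-screen: inhibition of E. coli AmpC beta-lactamase (5 nM, nitrocefin substrate, 50 mM sodium phosphate pH 7.0, RT, 5 min) by KAT inhibitors at 4, 11, 33 and 100 uM, with or without 0.01% Triton X-100. Percent inhibition is relative to DMSO controls. Four technical replicates.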

The mark [1] stands for this setting: 4 µM, detergent: 0.01% Triton X-100.
Setting [2] is: 11 µM, detergent: 0.01% Triton X-100.
[3] abbreviates: 33 µM, detergent: 0.01% Triton X-100.
[4] abbreviates: 100 µM, detergent: 0.01% Triton X-100.
Where [5] appears, read: 100 µM, detergent: no detergent.

± gives the standard deviation of the averaged measurements.

Regarding `ClC1=CC=C(C2=CSC(N/N=C3CCCC/3)=N2)C=C1`, the AmpC inhibition by setting is: under setting [1], 5.11 ± 3.4%; (4 µM, detergent: no detergent) 11.8 ± 4.8%; under setting [2], 4.35 ± 2.1%; (11 µM, detergent: no detergent) 6.62 ± 2.3%; under setting [3], 1.83 ± 7%; (33 µM, detergent: no detergent) 14.2 ± 9%. In addition, the AmpC inhibition is 7.09 ± 4.1% under setting [4] and 1.99 ± 3.6% under setting [5].
Take `C=C(C)[C@@H](CC=C(C)C)C[C@@]12C[C@@H](CC=C(C)C)C(C)(C)[C@@](CC=C(C)C)(C(=O)/C(=C(\O)c3ccc(O)c(O)c3)C1=O)C2=O`: the AmpC inhibition by setting is: under setting [1], 13.6 ± 17%; (4 µM, detergent: no detergent) 0.481 ± 8.4%; under setting [2], -2 ± 19%; (11 µM, detergent: no detergent) 17.9 ± 7.4%; under setting [3], 5.26 ± 8.2%; (33 µM, detergent: no detergent) 63 ± 4.7%. The AmpC inhibition is -8.29 ± 6.4% under setting [4] and 97.95 ± 0.64% under setting [5].
For the compound `c1cc(SSc2ccns2)sn1`, the AmpC inhibition reads like this: under setting [1], 7.81 ± 8.7%; (4 µM, detergent: no detergent) -0.684 ± 6.7%; under setting [2], 6.83 ± 7.1%; (11 µM, detergent: no detergent) 5.01 ± 6.3%; under setting [3], 7.13 ± 7.9%; (33 µM, detergent: no detergent) 3.34 ± 12%. Further, the AmpC inhibition by setting is: under setting [4], 9.28 ± 4%; under setting [5], 11 ± 4.2%.
On to `O=C(O[C@@H]1Cc2c(O)cc(O)cc2O[C@@H]1c1cc(O)c(O)c(O)c1)c1cc(O)c(O)c(O)c1`, for which the AmpC inhibition stood at 9.27 ± 1.3% under setting [1]; 11.2 ± 18% (4 µM, detergent: no detergent); 4.89 ± 2% under setting [2]; 16 ± 3.1% (11 µM, detergent: no detergent); 4.57 ± 1.2% under setting [3]; 19.6 ± 14% (33 µM, detergent: no detergent). Further, the AmpC inhibition was determined as 1.23 ± 6.1% under setting [4] and 30.2 ± 1.1% under setting [5].
Turning to `COc1ccc(/C(Cl)=C(/C=O)c2ccc(OC)cc2)cc1`, the AmpC inhibition is -3.57 ± 3.7% under setting [1]; -5.33 ± 6.8% (4 µM, detergent: no detergent); 3.37 ± 5.7% under setting [2]; 3.21 ± 3.9% (11 µM, detergent: no detergent); 8.7 ± 7.1% under setting [3]; 0.384 ± 4.4% (33 µM, detergent: no detergent). Further, the AmpC inhibition turned out to be 3.87 ± 1.3% under setting [4] and 12.1 ± 2.9% under setting [5].

Source of the values: the supplement of paper PMC10011410.
